SMILES strings stand for the structures. In all, about 270,000 compounds went through this assay and about 5,800 (2.1%) were called active. Roughly 16% stayed inconclusive and do not appear here. The call rests on the fitted dose curve; in most records, active means well fitted inhibition curve with a large enough effect; inconclusive means small, poorly fitted or top-dose-only effect; inactive means flat fitted curve, though single readings scatter. The entries come from a sample that favours actives as a whole. Where a call stands in place of a potency, no number is given.
Potency means the concentration at half of the fitted maximal effect.

Microtubule-associated protein tau (Homo sapiens), sequence (P10636 561-689 P618L limits assumed): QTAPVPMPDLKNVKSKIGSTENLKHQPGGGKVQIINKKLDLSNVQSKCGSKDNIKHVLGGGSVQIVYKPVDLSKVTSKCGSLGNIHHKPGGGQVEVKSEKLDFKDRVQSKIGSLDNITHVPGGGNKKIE

In this assay the target is Microtubule-associated protein tau (Homo sapiens) (UniProt P10636). The assay can be described thus: qHTS for Inhibitors of Tau Fibril Formation, Thioflavin T Binding. Further: nearly all actives have a fitted effect of over 55% in size. The settings on record: recombinant tau K18 P301L (four-repeat tau fragment), heparin-induced fibrillization, ThT fluorescence; series mostly up to 57.4 µM. In outline:
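In this qHTS, human K18 P301L tau is incubated with compound and heparin for 6 hr at 37 C, and Thioflavin T fluorescence then reports fibril load.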
A general note: qHTS replaces the single test concentration by a dilution series.
As to `CCc1ccccc1NC(=O)CSc1nnc(-c2ccccc2)c(-c2ccccc2)n1`, the Potency result was “inactive”. On to `COc1ccc2c(c1OC)C(=O)OC2c1c(O)nc(SC)n(-c2ccccc2)c1=O` (centres undefined), for which the Potency entry is “inactive”. On to `Cc1cc(C)c(/C=C2\C(=O)Nc3ccccc32)[nH]1`, for which the Potency is 3.16 µM (active). With `COc1cc(/C=N/Nc2nc3ccccc3s2)ccc1O`, the Potency is 5.62 µM (active). Turning to `CNC(=S)Nc1ccc([N+](=O)[O-])cc1`, the Potency entry is “inactive”. With `Cc1[nH]c2ccccc2c1/C=N\NC(=O)Cn1nnc(-c2ccccc2)n1`, the Potency entry is “inactive”. For `COc1ccc(C(=O)NN2C(=O)C3C(c4ccccc4)C=CC(c4ccccc4)C3C2=O)cc1` (centres undefined) the value was “inactive”. As for `Cc1cn(C)c(CC(=O)NCc2ccc(Cl)cc2)c1C(=O)O`, the Potency entry was “inactive”. Take `COc1cc(COCC(O)CN2CCN(Cc3ccc4c(c3)OCO4)CC2)cc(OC)c1OC` (centres undefined): the Potency result is “inactive”.

As to `Cc1c(/C=N\NC(=O)c2cc3ccccc3o2)c2ccccc2n1C`, the Potency is 3.55 µM (active). Then `O=C(NCC(c1ccco1)S(=O)(=O)c1cccs1)c1ccc(F)cc1` (centres undefined), with “inactive”; and `CCCOc1ccc(-c2cccc(NS(=O)(=O)c3ccccc3)c2)nn1`, with “inactive”; and `COc1ccc(Cn2c(=O)cc(C)[nH]c2=S)cc1`, with “inactive”. In the case of `CCc1nnc(NC(=O)c2nc3nccc(C)n3n2)s1`, the Potency result was “inactive”.

`O=C(CSc1ccc(/C=N/NC(=O)c2cccc(F)c2)o1)Nc1ccccc1`: the Potency result is “inactive”.

On to `CCN1C(=O)/C(=C2/Sc3ccccc3N2CCCS(=O)(=O)O)SC1=S`, for which the Potency entry was “inactive”.

Regarding `COc1ccc(N2CCN(C3CC(=O)N(c4ccc5c(c4)OCCO5)C3=O)CC2)cc1` (centres undefined), the Potency entry is “inactive”. Then `CN(Cc1ccccc1)S(=O)(=O)c1ccc(F)c(C(=O)Nc2cccc(Cl)c2Cl)c1`, with “inactive”; and `COc1ccc(N2CCN(c3ccc([N+](=O)[O-])nc3)CC2)cc1`, with 1.41 µM (active).

For `CC(=O)Nc1cccc(NC(=O)CSc2cn(CC(=O)N3CCCC3)c3ccccc23)c1`, the Potency result is “inactive”. Then `Cc1nc2ccccc2cc1O`, with “inactive”. For `O=[N+]([O-])c1ccc(N2CCN(c3ccc(O)cc3)CC2)c(Cl)c1`, the Potency is 6.31 µM (active). Take `COc1cc(/C=N\NC(=O)c2nonc2N)c(OC)cc1Br`: the Potency result is “inactive”. For `COCCNC(=O)Nc1ccc2nc(-c3ccco3)c(-c3ccco3)nc2c1` the value was 3.98 µM (active); for `Cc1ccc(-c2nn3c(=O)cc(CN4CCN(S(=O)(=O)c5ccc(Cl)cc5)CC4)nc3s2)cc1`, “inactive”. With `CCCn1c2ccccc2c2cnn(CC(=O)NCCCN3CCCCC3CC)c(=O)c21` (centres undefined), the Potency result is “inactive”. As to `COc1ccc(CNC(=O)COCc2cc(-c3cccs3)on2)cc1OC`, the Potency result was “inactive”. Take `O=C(CCSCc1cccc(F)c1)NCc1ccccc1`: the Potency result is “inactive”. Take `CCc1ccc(NC(=O)c2cc3c(=O)n(Cc4cccnc4)ccc3nc2C)cc1`: the Potency result was “inactive”.

Regarding `COc1cc(C=O)c(Br)cc1OCC(=O)NCc1ccccc1`, the Potency entry is “inactive”.

As for `COc1cc(CNC(=O)c2cc3n(n2)CCCN(Cc2cccc(F)c2)C3=O)cc(OC)c1OC`, the Potency result is “inactive”. Then `Cc1ccc(CCNC(=O)Cn2c(-c3cccs3)cc3cc(F)ccc32)cc1`, with “inactive”; and `CC1(C)CC(CC(=O)O)C(=O)O1` (centres undefined), with “inactive”; and `Cc1nc2ccc(S(=O)(=O)N(CC(=O)Nc3ccc(F)cc3)Cc3ccccc3)cc2s1`, with “inactive”.

As for `O=C(COc1ccccc1)OCc1cc(=O)n2nc(-c3cccs3)sc2n1`, the Potency entry was “inactive”. Consider `CCCCNC(=O)C(=O)c1ccccc1NC(C)=O`, for which the Potency entry is “inactive”.

Regarding `O=C(NC(=S)Nc1cccc2c(O)cccc12)c1cccc(Br)c1`, the Potency was 12.6 µM (active).

In the case of `CCN(CC)C(=O)CSc1nc2cc3c(cc2c(=O)n1CCCC(=O)NCc1ccc2c(c1)OCO2)OCO3`, the Potency result was “inactive”. Take `CN(C(=O)CSc1nc2ccccc2n1Cc1ccccc1C#N)c1ccccc1`: the Potency entry was “inactive”. Take `Cc1cc(/C=N/NC(=O)c2cccnc2)c(C)n1CC(C)C`: the Potency result is “inactive”. Take `COc1cc(C(CC(=O)NCCC(C)C)N2Cc3ccccc3C2=O)cc(OC)c1OC` (centres undefined): the Potency result was “inactive”.

On to `COc1cc(CNC2CCCC2)c(Br)cc1OCc1ccccc1`, for which the Potency entry is “inactive”.

Consider `CN1/C(=C\C(=O)c2cccnc2Cl)C(C)(C)c2ccccc21`, for which the Potency result was “inactive”.

`Cc1ccccc1CNC(=O)CSc1nnc(C)c2c(C)n(-c3ccccc3)nc12`: the Potency entry was “inactive”. Regarding `CCOC(=O)c1sc(NC(=O)c2ccncc2)nc1C`, the Potency result was “inactive”. In the case of `CCN(CC)S(=O)(=O)c1cc([N+](=O)[O-])ccc1N=Nc1c(O)n(C)c2ccccc12`, the Potency result is “inactive”. For `COc1cccc(CNCc2c(C(=O)O)n(Cc3ccc(C)cc3)c3cc(C)ccc23)c1OC` the value was “inactive”. For the compound `COc1ccc(-n2c(SCC(=O)Nc3ccc(Cl)c(C)c3)nc3n[nH]c(C)c3c2=N)cc1`, the Potency entry is “inactive”. Regarding `O=C(CSc1nc(=O)[nH]c2c1CCCC2)Nc1cc(C(F)(F)F)ccc1Cl`, the Potency result was “inactive”. For the compound `CC(C)(C)OC(=O)NCCCC1=CC2=CC(=O)C(C)(OC(=O)c3ccco3)C(=O)C2=CO1` (centres undefined), the Potency result is “inactive”. With `CCC(=O)N1c2ccccc2CC1C(=O)N1CCN(c2ccccc2F)CC1` (centres undefined), the Potency entry was “inactive”. In the case of `COc1ccc(/C=N/S(=O)(=O)c2ccccc2)cc1OC`, the Potency result was “inactive”. For `Cc1ccc(NS(=O)(=O)c2ccc(C)c(NC(=O)COc3ccc4ccccc4c3)c2)c(C)c1` the value was “inactive”; for `CCC(Sc1nnc(-c2ccc(OC)cc2)c(-c2ccc(OC)cc2)n1)C(=O)NC1CCCCC1` (centres undefined), “inactive”; for `Cc1cccc(NC(=O)c2sc3nc4c(c(-c5ccco5)c3c2N)CCC4)c1`, 7.94 µM (active). Regarding `CSC1=N/C(=C\C=C\c2cccs2)C(=O)S1`, the Potency was 14.1 µM (active). For the compound `Cc1c(N=Nc2ccc(N(C)C)cc2)c(=O)n(-c2ccccc2)n1C`, the Potency was 15.8 µM (active). `COc1ccc(NC(C)=O)cc1NC(=O)CN1CCN(c2ccc(F)cc2)CC1`: the Potency entry is “inactive”. Regarding `Nc1nnnn1CC(=O)N/N=C/c1ccc(-c2cccc(Cl)c2)o1`, the Potency result is “inactive”. Regarding `Fc1ccc(CSc2nc(NCc3ccccc3)c3ccccc3n2)cc1`, the Potency result is “inactive”. Turning to `COc1ccccc1Cc1nc2ccccc2nc1SCC(=O)N1CCCc2ccccc21`, the Potency result is “inactive”. For `Cc1[nH][nH]c(=O)c1C(c1ccc2c(c1)OCO2)c1c(C)[nH][nH]c1=O`, the Potency result was “inactive”. In the case of `COC(=O)c1scc(-c2ccc(C)cc2)c1S(=O)(=O)Nc1cc(Cl)c(OC)cc1OC`, the Potency result was “inactive”. Take `CCN(CC)C(=O)C(=O)Nc1cccc(Br)c1`: the Potency result is “inactive”. With `CCN(CC)c1ccc(/C=N/Nc2nc(C)cc(C)n2)c(O)c1`, the Potency result is “inactive”.

On to `Cc1ccc(Cl)cc1N1CCN(C(=O)c2cccn3c(=O)c4cc(Cl)ccc4nc23)CC1`, for which the Potency result was “inactive”. As to `CCC(CC)C(=O)N1CCc2cc(OC)c(OC)cc2C1COc1ccc(F)cc1` (centres undefined), the Potency entry is “inactive”. As to `COc1ccc(-c2nn3c(=O)cc(CN4CCN(C(=O)c5ccc(OC)c(OC)c5)CC4)nc3s2)cc1`, the Potency entry is “inactive”. As to `CC1(OC(=O)C2CCCC2)C(=O)C=C2C=C(c3ccc(C#N)cc3)OC=C2C1=O` (centres undefined), the Potency entry is “inactive”.

As for `O=C(CN1C(=O)COc2ccc(S(=O)(=O)N3CCCCCC3)cc21)N1CCN(c2cccc(C(F)(F)F)c2)CC1`, the Potency entry was “inactive”.

`COc1ccccc1-c1noc(-c2ccc(NCc3ccccc3)c([N+](=O)[O-])c2)n1`: the Potency result was “inactive”. Then `Fc1ccc(/C=N/Nc2nc(-c3cccnc3)nc3ccccc23)cc1`, with “inactive”; and `COc1ccc(CCNC(=O)CCCn2c(=O)c3ccccc3n(Cc3ccc(F)cc3Cl)c2=O)cc1OC`, with “inactive”; and `COc1cccc(-n2ccn(CC(=O)NCc3ccc(C)cc3)c(=O)c2=O)c1`, with “inactive”. Turning to `CCOC(=O)c1ccc(-c2ccc(/C=C(\C#N)C(=O)Nc3ccc(OCC)cc3)o2)cc1`, the Potency is 1.41 µM (active). Take `CCC(C)Cn1c(O)cc2nn(-c3nc4ccccc4s3)c(=O)c-2c1C` (centres undefined): the Potency is 31.6 µM (active). On to `Clc1ccc(CN2CCN(/N=C/c3cccnc3)CC2)cc1`, for which the Potency result was “inactive”. As to `COCCNC(=S)Nc1cc(S(=O)(=O)N2CCOCC2)ccc1N1CCCCC1`, the Potency is 35.5 µM (active). Then `CCN(CC)S(=O)(=O)c1ccc2c(c1)nc(CN(C)C(=O)Nc1ccc(Cl)cc1)n2C`, with “inactive”; and `CC/C(O)=N\S(=O)(=O)c1ccc(N=NN(C)C)cc1`, with “inactive”. For `COc1cc(OC)c(NC(=O)Cc2ccc(-n3c(C)nc4cccnc43)cc2)cc1Cl`, the Potency result was “inactive”. `Cc1ccc(NC(=O)c2cc3cc(C)ccc3n2C)cc1`: the Potency result was “inactive”. Then `O=C(c1cccnc1)N(c1cc2sc(=O)oc2c2ccccc12)S(=O)(=O)c1ccccc1`, with 11.2 µM (active).

On to `CCCS(=O)(=O)c1ncc(Cl)c(C(=O)Nc2scc(-c3ccccc3)c2C(=O)OCC)n1`, for which the Potency was 7.94 µM (active). Regarding `CC(=O)c1ccc(NC(=O)CCc2nc(-c3ccc(C)cc3)no2)cc1`, the Potency result is “inactive”. For `CC(C)(C)c1ccc(C(=O)NCC(c2ccco2)S(=O)(=O)c2ccc(F)cc2)cc1` (centres undefined) the value was “inactive”; for `COc1ccccc1N=Cc1c(O)c2ccccc2oc1=O`, “inactive”; for `CCCCOC(=O)/C(C#N)=C/c1ccc(-c2cccc(C(F)(F)F)c2)o1`, “inactive”. For `COc1ccc(Cl)cc1C(=O)Nc1ccc(N(C)C(C)=O)cc1` the value was “inactive”; for `COC(=O)c1ccc(NC(=O)c2cc(Cl)ccc2OC)cc1`, “inactive”; for `COC(=O)c1cc(NC(=O)c2sc3ccccc3c2Cl)cc(C(=O)OC)c1`, “inactive”. Then `CCOc1ccc(C(=O)N2CCN(CCc3ccccn3)CC2)cc1`, with “inactive”; and `Oc1ccc(CNc2ccccc2O)cc1`, with 14.1 µM (active); and `C(=N\Nc1ccc2ccccc2n1)/c1ccc2c(c1)OCO2`, with 10 µM (active).

Consider `Cc1cc(C)cc(NC(=O)CCCc2nc(-c3ccccc3Cl)no2)c1`, for which the Potency entry was “inactive”. With `COc1ccc(N=Cc2c(O)[nH]c3ccccc23)cc1OC`, the Potency is 14.1 µM (active).

In the case of `CCCCN1C(=O)/C(=C(/C#N)C(N)=O)c2ccccc21`, the Potency was 20 µM (active). As for `CCc1ccc(NC(=O)c2cc(S(=O)(=O)N3CCCC(C)C3)cn2C)cc1` (centres undefined), the Potency entry was “inactive”. Consider `Cc1cccc(-n2ccnc2SCC(=O)Nc2cccc3ccccc23)c1C`, for which the Potency result is “inactive”.

The values above are taken from PubChem BioAssay AID1460 (National Center for Advancing Translational Sciences (NCATS), 2008).
